Measured values: PubChem BioAssay AID828 (The Scripps Research Institute Molecular Screening Center, 2007)
Hit rate of the full screen: of about 140,000 compounds, about 550 (0.39%) were called active. Cut-off read from the data, not from the text of the source: active = inhibition above about 27%; inactive = the rest. Shown is part of a subset that was picked to be rich in actives.

Target: Galanin receptor type 2 (Homo sapiens) (UniProt O43603)
Assay: blockers of human galanin receptor 2 – cell-based, primary screen (AID 828);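 note: cells stimulated with galanin 1-16 at roughly its EC80; 0% = agonist challenge control and 100% = basal control without agonist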
Settings: GALR2-expressing cells, antagonist mode; at 4 µM; active compounds read high

Galanin receptor type 2 (Homo sapiens), sequence (O43603 whole entry, looked up): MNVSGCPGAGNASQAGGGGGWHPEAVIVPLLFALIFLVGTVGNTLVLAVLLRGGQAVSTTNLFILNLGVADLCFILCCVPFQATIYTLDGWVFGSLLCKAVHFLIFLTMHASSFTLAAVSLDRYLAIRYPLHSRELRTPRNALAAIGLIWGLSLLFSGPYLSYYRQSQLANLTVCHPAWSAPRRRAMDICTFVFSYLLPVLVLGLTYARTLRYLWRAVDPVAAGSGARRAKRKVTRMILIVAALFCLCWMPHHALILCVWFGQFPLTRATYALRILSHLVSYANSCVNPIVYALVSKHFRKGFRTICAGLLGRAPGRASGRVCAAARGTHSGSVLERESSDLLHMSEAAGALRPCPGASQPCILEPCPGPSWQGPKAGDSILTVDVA

How did the inhibition turn out when COC(=O)c1ccccc1SC1CC(=O)N(c2cccc(C)c2)C1=O (stereo not given) was run?
Its inhibition is 10.2% (inactive).

Which inhibition does the source give for COC(=O)[C@H]1Cc2cnoc2C[C@]1(C)C(=O)O here?
The inhibition was 13.5% (inactive).

For O=C(Oc1ccc([N+](=O)[O-])cc1)c1ccc(Cl)c(S(=O)(=O)N2CCCCC2)c1, which inhibition is on record?
The inhibition was -9.96% (inactive).

With COC(=O)c1cc(NC(=O)Cc2ccccc2[N+](=O)[O-])ccc1Cl as the compound, how does the inhibition read?
The inhibition was 16.4% (inactive).

With Cc1nn(Cc2ccc(Cl)cc2)c(Cl)c1/C=N/NC(=O)c1cccnc1 as the compound, how does the inhibition read?
Its inhibition is 10.9% (inactive).

For CC1CCCN(S(=O)(=O)c2ccc(N(C(=O)c3cnccn3)C(C(=O)NC3CCCCC3)c3cccs3)cc2)C1 (stereo not given), which inhibition is on record?
Its inhibition is 8.87% (inactive).

How did the inhibition turn out when COC(=O)C(NC(=O)c1ccc(OC)cc1)(Nc1ncc(S(=O)(=O)c2ccc([N+](=O)[O-])cc2)s1)C(F)(F)F (stereo not given) was run?
The inhibition was -4.68% (inactive).

With Clc1ccc(-c2nnc(SCc3nc4ccccc4s3)o2)cc1 as the compound, how does the inhibition read?
Its inhibition is 12% (inactive).

Which inhibition does the source give for COc1ccc(N(C(=O)c2ccc(C)cc2)S(=O)(=O)c2cccs2)cc1 here?
The inhibition was 5.74% (inactive).

With COc1ccc(C2COC(=O)C2=N)c(NC(=O)c2ccccc2)c1 (stereo not given) as the compound, how does the inhibition read?
Its inhibition is -8.91% (inactive).

How did the inhibition turn out when CCCNC(=O)c1ccc(Cl)c(Cl)c1 was run?
Its inhibition is 10.1% (inactive).

For CC(c1cccnc1)N(CCN(C)C)C(=O)Nc1ccc(Cl)c(Cl)c1 (stereo not given), which inhibition is on record?
Its inhibition is 29.6% (active).

With NS(=O)(=O)c1ccc(CCNC(=S)Nc2ccc(S(N)(=O)=O)cc2)cc1 as the compound, how does the inhibition read?
Its inhibition is 5.94% (inactive).

How did the inhibition turn out when CCC1C=C(c2ccccc2)C=CN=C1N(CC)CC (stereo not given) was run?
Its inhibition is 15% (inactive).

Which inhibition does the source give for CC(C)OCCCNc1ncnc2c1[nH]c1ccc(F)cc12 here?
Its inhibition is 35.1% (active).

How did the inhibition turn out when CC1(C)CC(=O)C/C(=N\NC(=O)c2cccs2)C1 was run?
The inhibition was 9.6% (inactive).

How did the inhibition turn out when COc1ccc(CNC(=O)CN(Cc2ccc(Cl)cc2)S(C)(=O)=O)cc1 was run?
Its inhibition is -0.09% (inactive).

How did the inhibition turn out when Cc1cc(C)nc(SC2CCCCC2NS(=O)(=O)c2ccc(Cl)cc2)n1 (stereo not given) was run?
Its inhibition is -14.2% (inactive).

With COc1cc2c(cc1OC)C(=O)NCC(C)(C)O2 as the compound, how does the inhibition read?
The inhibition was 1.34% (inactive).

CC(=O)NC1C(Oc2ccc(C)cc2)OC2COC(c3ccco3)OC2C1O (stereo not given) was tested. Which inhibition did it give?
The inhibition was 11.3% (inactive).

CC(=O)Nc1ccc(S(=O)(=O)Nc2nc(-c3ccc(C(C)(C)C)cc3)cs2)cc1 was tested. Which inhibition did it give?
Its inhibition is -2.4% (inactive).

For Cc1cc(C(=O)COC(=O)CNC(=O)c2ccc(F)cc2)c(C)n1Cc1ccco1, which inhibition is on record?
The inhibition was 3.46% (inactive).

For O=C(Nn1c(SCc2ccc([N+](=O)[O-])cc2)nc2ccccc2c1=O)c1ccc(F)cc1, which inhibition is on record?
The inhibition was -6.11% (inactive).

With COc1ccc(NS(=O)(=O)c2ccc(NC(=S)NC(=O)/C=C/c3ccc(C)cc3)cc2)nn1 as the compound, how does the inhibition read?
The inhibition was 7.84% (inactive).

O=C(/C=C/Sc1ncn[nH]1)c1ccc(Cl)cc1 was tested. Which inhibition did it give?
The inhibition was 36.3% (active).

Which inhibition does the source give for CCCC/C(C)=N/NC(=O)NC1CCCCC1 here?
Its inhibition is 1.57% (inactive).

How did the inhibition turn out when COc1ccc(C)cc1NC(=O)c1[nH]c(C)c(C(C)=O)c1C was run?
Its inhibition is 27.2% (active).

For Cc1cccc(N2CCN(C(=O)c3ccccc3NC(=O)C3CCCCC3C(=O)O)CC2)c1 (stereo not given), which inhibition is on record?
The inhibition was 0.78% (inactive).

How did the inhibition turn out when O=C(CSC(=S)N1CCOCC1)c1ccccc1 was run?
Its inhibition is 5.48% (inactive).

With CS(=O)(=O)N(CC(=O)Nc1ccc(Cl)c(Cl)c1)C1CCCCC1 as the compound, how does the inhibition read?
The inhibition was -3.02% (inactive).

How did the inhibition turn out when Cc1ccc(NC(=O)Cn2nc(C)c3ccccc3c2=O)c(C)c1 was run?
The inhibition was 8.82% (inactive).

For CCOC(=O)c1c(NC(=S)NC(=O)/C=C/c2cccs2)sc(C)c1C, which inhibition is on record?
The inhibition was -8.3% (inactive).

With COc1ccccc1N1N=C(c2cccs2)CC1c1ccccc1 (stereo not given) as the compound, how does the inhibition read?
The inhibition was 32.5% (active).

CCN1CN(Cc2ccccc2)CNC1=S was tested. Which inhibition did it give?
The inhibition was 3.98% (inactive).

With CCCN(CCC)C(=S)Nc1cc(C(=O)OC)ccc1C(=O)OC as the compound, how does the inhibition read?
The inhibition was 0.52% (inactive).

How did the inhibition turn out when COc1ccc(C)cc1S(=O)(=O)N(CC(=O)Nc1cccc([N+](=O)[O-])c1)c1ccc(C)cc1 was run?
Its inhibition is -2.05% (inactive).

How did the inhibition turn out when CCOc1ccc(NC(=O)Nc2cc(C)ccc2OC)cc1 was run?
The inhibition was 1.77% (inactive).

How did the inhibition turn out when Cc1ccc(/C(N)=N/OC(=O)COc2ccc(Cl)c(C)c2)cc1 was run?
The inhibition was 7.55% (inactive).

For Cc1ccc(NC(=O)CSCC(=O)NC2CCCCC2)cc1, which inhibition is on record?
The inhibition was 4.82% (inactive).

How did the inhibition turn out when Cc1cc(C)cc(NS(=O)(=O)c2ccc(Oc3ncc(C(F)(F)F)cc3Cl)cc2)c1 was run?
Its inhibition is -0.6% (inactive).
